Shown are actives, neighbours in structure and some others; about 12% of the full set was active somewhere.
HP1b chromo inh = HTS for Inhibitors of HP1-beta Chromodomain Interactions with Methylated Histone Tails; Chromobox protein homolog 1 (Homo sapiens), P83916; AlphaScreen HP1-beta / biotin-H3K9me3 peptide binding; Potency, µM (titrated, usually from 114 µM), for the others: top-dose activity change, negative = inhibition, hits mostly inhibitors; 0.56% of 390,000 active; AID 540317, 2011; note: nearly all actives have a fitted effect of over 70% in size
Target sequence (P83916 whole entry, looked up): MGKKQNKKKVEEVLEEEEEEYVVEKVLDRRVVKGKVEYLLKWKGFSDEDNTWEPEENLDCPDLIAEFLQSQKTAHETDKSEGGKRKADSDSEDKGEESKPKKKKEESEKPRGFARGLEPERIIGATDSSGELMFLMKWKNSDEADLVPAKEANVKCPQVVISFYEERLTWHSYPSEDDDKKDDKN
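Compound inhibition of the preformed complex between 50 nM HP1-beta and 50 nM biotinylated H3K9me3 peptide was read by AlphaScreen. Buffer was PBS pH 7.4 with 0.01% Tween-20. Incubations ran 30 min at room temperature, with 10 ug/mL donor/acceptor beads.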
JMJD2A Tudor inh = qHTS Assay for Inhibitors of JMJD2A-Tudor Domain; AlphaScreen JMJD2A-Tudor / H3K4me3 peptide binding; Potency, µM (titrated, usually from 114 µM), for the others: at the highest dose activity change, negative = inhibition, actives largely listed as inhibitors; 4.4% of 390,000 active; AID 504339, 2011; note: % is set by controls: 0 for no effect and ±100 for the full control effect; nearly all actives have a fitted effect of over 50% in size
L3MBTL1 block = qHTS Assay for the Inhibitors of L3MBTL1; Lethal(3)malignant brain tumor-like protein 1 (Homo sapiens), Q9Y468; AlphaScreen L3MBTL1–H3K9me1 peptide binding; Potency, µM (series often up to 57.1 µM), for inactives: at the top dose activity, negative = inhibition, most hits filed as inhibitors; 0.66% of 230,000 active; AID 485360, 2010; note: % is set by controls: 0 for no effect and ±100 for the full control effect; nearly all actives have a fitted effect of over 60% in size
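AlphaScreen assay: L3MBTL1 (50 nM final) was preincubated 30 min at room temperature with biotinylated H3(1-15)K9me1 peptide (75 nM final), then 30 min with library compounds; streptavidin donor and nickel chelate acceptor beads (10 ug/mL final) added, 30 min dark.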
G9a block = qHTS Assay for Inhibitors of Histone Lysine Methyltransferase G9a. Histone-lysine N-methyltransferase EHMT2 (Homo sapiens), Q96KQ7. G9a H3K9 monomethylation, AlphaScreen, 2 h. Potency, µM (top dose mostly 102 µM), for inactives: at the highest dose activity, negative = inhibition, usual class: inhibitors. 8.8% of 350,000 active. AID 504332, 2011; note: % is set by controls: 0 for no effect and ±100 for the full control effect; nearly all actives have a fitted effect of over 75% in size
Target sequence (Q96KQ7 913-1193 limits assumed): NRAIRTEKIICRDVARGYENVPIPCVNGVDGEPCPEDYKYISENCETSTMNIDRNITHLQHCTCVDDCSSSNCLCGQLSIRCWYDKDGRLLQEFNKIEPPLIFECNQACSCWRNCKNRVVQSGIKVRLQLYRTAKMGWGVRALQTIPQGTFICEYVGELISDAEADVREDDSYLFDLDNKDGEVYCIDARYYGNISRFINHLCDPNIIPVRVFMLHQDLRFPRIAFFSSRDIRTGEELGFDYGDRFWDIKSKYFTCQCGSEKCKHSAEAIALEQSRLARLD
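Methyltransferase reactions run at room temperature for 2 h (20 nM enzyme, 500 nM biotin-H3K9 peptide, 20 uM SAM) after a 15 min compound preincubation; product detected by AlphaScreen beads and anti-H3K9me1 antibody.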
Sfp PPTase inh = qHTS Assay for Inhibitors of Bacillus subtilis Sfp phosphopantetheinyl transferase (PPTase). 4'-phosphopantetheinyl transferase ffp (Bacillus subtilis), Q9F4F7. 3.5% of 310,000 active. Potency, µM, without a hit: largest response in the series, negative = inhibition, usual class: inhibitors. Biochemical Sfp PPTase activity, qHTS;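 note: the enzyme is Sfp with the accession as filed and its product quenches rhodamine fluorescence; 0% = enzyme reaction without inhibitor and -100% = no enzyme wells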
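After 15 min at room temperature with compound, 15 nM Sfp received 5 uM rhodamine-CoA plus 12.5 uM BHQ-2-ybbR (50 mM Hepes pH 7.6, 10 mM MgCl2). Rate came from the fluorescence difference over 30 min, ex 525/em 598 nm.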
BAZ2B inh = qHTS Assay for Inhibitors of BAZ2B; Bromodomain adjacent to zinc finger domain protein 2B (Homo sapiens), Q9UIF8; AlphaScreen BAZ2B-H3K14Ac peptide displacement; Potency, µM (titrated, usually from 114 µM), for the others: at the highest dose activity change, negative = inhibition, usual class: inhibitors; 4.4% of 360,000 active; AID 504333, 2011; note: % is set by controls: 0 for no effect and ±100 for the full control effect; nearly all actives have a fitted effect of over 60% in size
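In this displacement format the biotinylated H3(5-23) peptide acetylated at Lys14 serves as ligand at 50 nM, with BAZ2B at 50 nM in PBS pH 7.4 containing 0.01% Tween-20. Donor and acceptor beads are 10 ug/mL final.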
The depositor's hits bear a star; ? = inconclusive; . = no result given; [ ] = remark or other dose. Calls come from the whole dose curve; as a rule, active = well fitted curve in the direction sought with a large enough effect; inconclusive = small, poorly fitted or top-dose-only effect, or another doubt; inactive = no such curve, though single readings can be large; an effect the other way counts as inactive or inconclusive. Potency is the fitted concentration of half-maximal effect.

SMILES	HP1b chromo inh	JMJD2A Tudor inh	L3MBTL1 block	G9a block	Sfp PPTase inh	BAZ2B inh
O=[N+]([O-])c1cc(CN2CCCC2)ccc1Sc1ccc(Cl)cc1	40µM*	35µM*	?	35µM*	2%	40µM*
CC(C)(SC(=S)N1CCCCCC1)C(=O)O	7%	-8%	19%	.	79µM*	-11%
COc1ccc(O[C@H]2C=C[C@@H](c3ccccc3)O[C@@H]2CO/N=C(\C)CCN2CCc3nc(-c4ccccc4)c(-c4ccccc4)cc3C2)cc1	.	.	-7%	32µM*	-2%	-38%
Cc1ccc(CCNC(=O)CN(C)S(=O)(=O)c2ccc3c(c2)n(C)c(=O)c(=O)n3C)cc1	24%	-18%	-1%	-5%	7%	-6%
COc1ccccc1C(=O)N/C(=C/c1cccc([N+](=O)[O-])c1)C(=O)Nc1cccc(C(=O)O)c1	-2%	13µM*	.	2%	-8%	-1%
CCN(C(=O)CSc1nc2cc(C(=O)O)ccc2c(=O)n1Cc1ccccc1)c1ccccc1	10%	-27%	.	1%	-7%	-8%
CC1CCCC(C)N1S(=O)(=O)c1ccc(NC(=O)CNC2CCCC2)cc1 (stereo not drawn)	2%	-17%	.	45µM*	-1%	-4%
CCN(CC)S(=O)(=O)c1ccc(N2CCN(C)CC2)c(NC(=O)Nc2ccc(C)cc2)c1	26%	-24%	.	?	?	-15%
CCOc1ccc2cc(C#N)c(SCC(=O)N3CCOCC3)nc2c1	19%	-18%	13%	50µM*	-11%	10%
Nc1ccc(Br)c2c1C(=O)c1ccccc1C2=O	?	?	?	4%[0.0925 µM]	50µM*	10µM*
CC(=O)Nc1ccccc1-c1nn[nH]n1	34%	-6%	.	?	23%	?
C/C(=N\NC(=O)c1ccc(CN2CCOCC2)cc1)c1ccc([N+](=O)[O-])cc1	35%	-12%	19%	36%[59 µM]	-8%	12%
CC1CC(C)(C)Nc2ccc(N=O)cc21 (stereo not drawn)	10%	-29%	-22%	?	22%	-2%
CCn1c(SCC(=O)Nc2ccc(N(C)C)cc2)nnc1C1CC1	13%	-9%	.	40µM*	17%	-20%
CN1CCCN(C(=O)c2cc(-c3ccc(Cl)c(Cl)c3Cl)nc3ccccc23)CC1	25%	-19%	-28%	-46%	-14%	?
CC(=O)c1ccc(NC(=O)CCNC(=O)c2ccccc2Cl)cc1	10%	-1%	.	12%	1%	3%
CCN1CC(CN(C)Cc2cn(-c3cccc(C)c3)nc2-c2cccc(F)c2)CC1=O (stereo not drawn)	12%	-16%	-7%	-28%	-14%	-17%
CN(CCOc1ccc(Cl)cc1)C(=O)CNS(=O)(=O)c1ccc(N(C)C)c([N+](=O)[O-])c1	-13%	?	-8%	40µM*	.	?
CC(C)(C)c1nc2ccccc2[nH]1	-4%	79µM*	.	?	-5%	-8%
Cc1ccccc1NS(=O)(=O)c1nnc(NC(=O)c2ccc(Br)cc2)s1	38%	-16%	.	21%	33%	-21%
COc1ccc(C)cc1S(=O)(=O)NCC(c1ccc2c(c1)OCO2)N1CCN(C)CC1 (stereo not drawn)	22%	-4%	-6%	11µM*	.	9%
COc1cc(/C=N/n2c(COc3ccccc3)n[nH]c2=S)cc(OC)c1OC(C)=O	4%	?	.	10µM*	?	-3%
O=C(c1cc(-c2ccco2)nc2ccccc12)N1CCN(c2ccc(F)cc2)CC1	-14%	56µM*	-18%	?	25µM*	50µM*
Cc1c(Br)cc(F)c([S+](=O)([O-])N2CCN([S+](=O)([O-])c3ccc4c(c3)OCCO4)CC2)c1F	.	-25%	.	.	.	.
COc1ccc(NC(=O)C2=C(C)Nc3ncnn3C2c2ccccn2)cc1 (stereo not drawn)	-1%[57 µM]	89µM*	.	?	.	?
Cc1cc(C)n(C(=O)CNC(=O)Cc2ccccc2)n1	?	-10%	5%	17%[59 µM]	21%	.
